Source: PubChem BioAssay (Tox21)
Inconclusive results are not listed. The source made the active and inactive calls. Unless noted, calls follow the shape of the dose curve; as a rule, active = well fitted curve in the direction sought with a large enough effect in the repeat runs; inconclusive = weak or mixed curves; inactive = no such curve, though single readings can be large; an effect the other way counts as inactive or inconclusive.

Assays:
[1] = qHTS assay for small molecules that induce genotoxicity in human embryonic kidney cells expressing luciferase-tagged ATAD5 (AID 651632); also: nearly all actives have a fitted effect of over 15% in size
Outline: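 HEK293T cells carrying luciferase-tagged ATAD5 were given compound or DMSO vehicle and incubated 16 hr at 37C, 5% CO2. Luciferase activity was read after 30 min at room temperature with Amplite; a rise signals genotoxic stress.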

[2] = qHTS assay for small molecule agonists of the p53 signaling pathway - cell viability (AID 651633; calls by dose curve;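 also: p53RE-bla HCT reporter cells with a stable beta-lactamase p53 reporter; series mostly up to about 83 µM; nearly all actives have a fitted effect of over 30% in size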)
Outline: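 Viability counter-read: CellTiter-Glo luminescence (30 min, room temperature) in the same p53RE-bla plates. These plates had been exposed to compounds for 16 h at 37 C.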

[3] = qHTS assay for small molecules that induce genotoxicity in human embryonic kidney cells expressing luciferase-tagged ATAD5 - cell viability (AID 651634; calls by dose curve; also: nearly all actives have a fitted effect of over 25% in size)
Outline: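 HEK293T cells carrying luciferase-tagged ATAD5, 2,000 cells/well, exposed to compound for 15.5 hr at 37C. Viability read as live-cell protease activity by CellTiter-Fluor fluorescence after 30 min at 37C.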

[4] = qHTS assay for small molecule disruptors of the mitochondrial membrane potential - cell viability (AID 720634; calls by dose curve;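 also: human HepG2 liver cancer cells; series mostly up to about 83 µM; nearly all actives have a fitted effect of over 20% in size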)
Outline: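 HepG2 cells, 2,000 per well, attached overnight, then treated 1 hr at 37 C, 5% CO2. Viability read as ATP by CellTiter-Glo luminescence after 30 min at room temperature. Read in the same wells as the m-MPI membrane-potential dye assay.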

[5] = qHTS assay to test for compound auto fluorescence at 590 nm (red) in HepG2 cells (AID 720674)
Outline: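 Red autofluorescence (Ex/Em 540/590 nm, Rose Bengal sodium equivalents) was measured in HepG2 cells, 2,000 per well in MEM plus 10% FBS, plated overnight at 37 C. Readings were taken 1 hr after adding 23 nL compound or DMSO, at 37 C and 5% CO2.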

[6] = qHTS assay to test for compound auto fluorescence at 535 nm (green) in HepG2 cells (AID 720675)
[7] = qHTS assay to test for compound auto fluorescence at 460 nm (blue) in HEK293 cells (AID 720678)
Outline: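 Blue read-out at excitation 405 nm and emission 460 nm follows overnight compound exposure of HEK293 cells at 37C in 5% CO2. Activity is given as auto fluorescence equivalency to triamterene.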

[8] = qHTS assay to test for compound auto fluorescence at 590 nm (red) in HEK293 cells (AID 720679)
Outline: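 Red channel, Ex/Em 540/590nm; signal expressed as equivalency to Rose Bengal sodium. HEK293, 2,000 cells/well, 10% dialyzed FBS; 23 nL compound pinned after 4-5 hr attachment; overnight 37C/5% CO2 before reading.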

[9] = qHTS assay to test for compound auto fluorescence at 460 nm (blue) in HEK293 cell free culture (AID 720681)
Outline: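 Blue fluorescence (Ex 405/Em 460 nm, triamterene-equivalent) was read immediately after pin transfer of compound or DMSO into medium (DMEM, 10% FBS) without cells.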

[10] = qHTS assay to test for compound auto fluorescence at 535 nm (green) in HEK293 cell free culture (AID 720682)
Outline: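 Intrinsic compound fluorescence is measured in culture medium containing 10% FBS, with excitation at 485 nm and detection at 535 nm, referenced to fluorescein.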

[11] = qHTS assay to test for compound auto fluorescence at 590 nm (red) in HEK293 cell free culture (AID 720683)
Outline: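 Red-channel autofluorescence of compounds in culture medium (DMEM, 10% FBS), no cells, measured at 540/590 nm. Rose Bengal sodium is the reference fluorophore for equivalence.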

[12] = qHTS assay to test for compound auto fluorescence at 460 nm (blue) in HepG2 cell free culture (AID 720685)
Outline: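 Compound (23 nL) or DMSO pinned into cell-free MEM with 10% FBS; blue fluorescence read at 405/460 nm excitation/emission, expressed as auto-fluorescence equivalency to triamterene.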

[13] = qHTS assay to test for compound auto fluorescence at 535 nm (green) in HepG2 cell free culture (AID 720686)
[14] = qHTS assay to test for compound auto fluorescence at 535 nm (green) in HEK293 cells (AID 720680)
[15] = qHTS assay to test for compound auto fluorescence at 590 nm (red) in HepG2 cell free culture (AID 720684)
Outline: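 Steps: dispense MEM/10% FBS medium, no cells; pin compound or DMSO vehicle; read red channel, Ex/Em 540/590 nm. Output given as Rose Bengal sodium equivalents.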

[16] = qHTS assay to test for compound auto fluorescence at 460 nm (blue) in HepG2 cells (AID 720687)
Outline: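 Blue-channel autofluorescence (Ex/Em 405/460 nm, triamterene-equivalent) was measured after 1 hr compound exposure at 37 C, 5% CO2. Cells were HepG2, plated overnight at 37 C in MEM plus 10% FBS.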

[17] = target: Glucocorticoid receptor (Homo sapiens) (UniProt P04150); test: qHTS assay to identify small molecule agonists of the glucocorticoid receptor (GR) signaling pathway (AID 720691; active = well fitted activation curve with a large enough effect in the signal ratio in the repeat runs, not every such curve was filed as active; the % refers to the signal ratio)
Outline: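 GR-bla HeLa cells carrying a GRE-driven beta-lactamase reporter, exposed to compounds for 18 h at 37 C. Reporter activation read as fluorescence after 2 h with LiveBLAzer B/G FRET substrate at room temperature.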

[18] = target: Glucocorticoid receptor (Homo sapiens) (UniProt P04150); test: qHTS assay to identify small molecule antagonists of the glucocorticoid receptor (GR) signaling pathway (AID 720692; active = well fitted inhibition curve with a large enough effect in the signal ratio in the repeat runs, not every such curve was filed as active; the % refers to the signal ratio)
Outline: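 GR-bla HeLa cells carrying a GRE-driven beta-lactamase reporter received compound after 4 h plating, then dexamethasone (5 nM final). After 18 h at 37C, the FRET substrate was loaded for 2 h at room temperature and fluorescence read.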

[19] = qHTS assay for small molecule disruptors of the mitochondrial membrane potential (AID 720635)
Outline: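 Mitochondrial membrane potential tracked with Mito-MPS dye, red aggregates (ex 540/em 590 nm) against green monomers (ex 490/em 535 nm). Compound treatment 1 hr at 37C, dye 30 min in HepG2.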

Measured: Potency

Chain of Glucocorticoid receptor (Homo sapiens) (P04150 whole entry, looked up): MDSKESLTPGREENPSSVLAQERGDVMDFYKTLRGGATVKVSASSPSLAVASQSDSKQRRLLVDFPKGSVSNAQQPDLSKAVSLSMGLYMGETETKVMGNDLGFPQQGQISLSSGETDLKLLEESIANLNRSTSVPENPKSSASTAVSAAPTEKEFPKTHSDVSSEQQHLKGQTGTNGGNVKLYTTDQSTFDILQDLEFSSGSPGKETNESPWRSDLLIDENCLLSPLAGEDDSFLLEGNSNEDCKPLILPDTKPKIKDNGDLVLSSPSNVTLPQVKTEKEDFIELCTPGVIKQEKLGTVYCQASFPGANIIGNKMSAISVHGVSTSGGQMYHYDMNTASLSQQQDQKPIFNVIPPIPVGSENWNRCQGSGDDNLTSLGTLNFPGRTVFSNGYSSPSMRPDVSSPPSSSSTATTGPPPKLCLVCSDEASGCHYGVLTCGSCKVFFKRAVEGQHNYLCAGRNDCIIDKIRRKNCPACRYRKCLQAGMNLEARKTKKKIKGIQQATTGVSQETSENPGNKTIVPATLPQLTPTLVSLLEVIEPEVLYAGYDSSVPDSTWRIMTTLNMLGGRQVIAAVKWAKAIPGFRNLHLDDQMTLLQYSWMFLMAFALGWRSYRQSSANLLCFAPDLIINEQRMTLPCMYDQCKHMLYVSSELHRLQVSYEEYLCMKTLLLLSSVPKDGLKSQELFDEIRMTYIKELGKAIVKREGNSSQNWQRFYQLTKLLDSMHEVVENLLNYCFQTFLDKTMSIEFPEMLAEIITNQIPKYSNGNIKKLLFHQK

CCCCCC[C@@H](CCC)C(=O)O
not listed: [14] | [15] | [16] | [17] | [18] | [19]
inactive: all other assays above

CC1CCN(CCCC(=O)c2ccc(F)cc2)CC1
not listed: [19]
inactive: all other assays above

COC(=O)c1ccc(C(=O)OC)c(C(=O)OC)c1
inactive: all assays above

NCC[C@H](O)C(=O)N[C@@H]1C[C@H](N)[C@@H](O[C@H]2O[C@H](CN)[C@@H](O)[C@H](O)[C@H]2O)[C@H](O)[C@H]1O[C@H]1O[C@H](CO)[C@@H](O)[C@H](N)[C@H]1O
inactive: all assays above

c1ccc(CCCc2ccccn2)cc1
not listed: [17] | [18] | [19]
inactive: all other assays above

C=C[Si](OC)(OC)OC
not listed: [7]
inactive: all other assays above

CCCCCCOC(=O)CC(CC(=O)OCCCCCC)(OC(=O)CCC)C(=O)OCCCCCC
not listed: [15] | [19]
inactive: all other assays above

Cc1onc(-c2ccccc2)c1-c1ccc(S(N)(=O)=O)cc1
not listed: [19]
inactive: all other assays above

OC/C=C/c1ccccc1
not listed: [9] | [17] | [18] | [19]
inactive: all other assays above

CCN(CC)C(=O)c1ccc(O)c(OC)c1
not listed: [14]
inactive: all other assays above

Nc1cc(N)cc(C(=O)O)c1
not listed: [9] | [14] | [16]
inactive: all other assays above

COc1ccc(COC=O)cc1
not listed: [7]
inactive: all other assays above

Cc1ccccc1Br
not listed: [9] | [16] | [17] | [18] | [19]
inactive: all other assays above

CSc1ccc(C=O)cc1
not listed: [16] | [19]
inactive: all other assays above

CC(C)(C)C(=O)/C=C/c1ccc(Cl)cc1
not listed: [15] | [16] | [19]
inactive: all other assays above
